PubChem BioAssay (NCI)
This is part of a sample that, as a whole, favours compounds with a hit. Of some 79,000 tested, about 15% had one in any assay. Unmarked numbers belong to inactive results. The source made the active and inactive calls. No stated cut-off is given here; in the data, active means growth inhibition above about 70%; inactive means the rest.

Legend:
[1] = NCI Yeast Anticancer Drug Screen. Data for the rad50 strain (AID 155);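 further: 0% = growth of vehicle-only cultures of the same strain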; settings: S. cerevisiae rad50 strain growth inhibition; at 50.0 µM; stronger effect = higher value
Method in brief: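 A DNA repair-deficient yeast mutant serves as the test organism; compound-induced growth inhibition is calculated against vehicle-treated cells.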

[2] = NCI Yeast Anticancer Drug Screen. Data for the mec2-1 strain (AID 157); settings: S. cerevisiae mec2-1 strain, at 50.0 µM, stronger effect = higher value
Method in brief: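 Growth inhibition is read against vehicle-treated controls after compound exposure of the mec2-1 yeast strain, which is defective in DNA damage repair or cell cycle control.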

[3] = NCI Yeast Anticancer Drug Screen. Data for the sgs1 mgt1 strain (AID 161);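 further: 0% = growth of cultures given vehicle only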; settings: S. cerevisiae sgs1 mgt1 strain, at 50.0 µM, stronger effect = higher value
Method in brief: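 This yeast growth screen uses a strain with defined DNA-repair lesions; compound-treated growth is compared with vehicle-treated growth.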

[4] = NCI Yeast Anticancer Drug Screen. Data for the cln2 rad14 strain (AID 165);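 further: 0% = growth equal to vehicle treated cultures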; settings: S. cerevisiae cln2 rad14 strain, at 50.0 µM, stronger effect = higher value
Method in brief: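 Growth inhibition, relative to vehicle-treated controls, is the read-out. The test organism is a yeast strain with defined genetic alterations, cln2 rad14.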

[5] = NCI Yeast Anticancer Drug Screen. Data for the bub3 strain (AID 167); settings: S. cerevisiae bub3 mutant strain, at 50.0 µM, stronger effect = higher value
Method in brief: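 Inhibition values come from growth of compound-treated mutant yeast normalised to vehicle-treated controls.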

[6] = NCI Yeast Anticancer Drug Screen. Data for the mlh1 rad18 strain (AID 175); settings: S. cerevisiae mlh1 rad18 strain growth inhibition; at 50.0 µM; stronger effect = higher value
Method in brief: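 Cells of a genetically altered yeast strain, deficient in DNA damage repair, were treated with compound. Their growth was then compared with that of vehicle-treated cultures to give inhibition.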

SMILES	growth inhibition [1]	growth inhibition [2]	growth inhibition [3]	growth inhibition [4]	growth inhibition [5]	growth inhibition [6]
COc1ccc(CC(N)C(=O)OCCCl)cc1 (centres undefined)	6.65%	-0.4%	13.8%	10%	0.3%	12%
CCCCc1c(O)c(N=NC(=O)C[N+](C)(C)C)c2ccccc2c1O	31.5%	40.2%	22.8%	11.6%	0.85%	36.9%
CCN(CC)CC[n+]1ccc2c(C)c3[nH]c4ccccc4c3c(C)c2c1	37.8%	-2.65%	-4.1%	3.3%	31.3%	15.9%
O=S1(=O)CC(Cl)C(I)C1 (centres undefined)	99.4% (active)	99.7% (active)	99.5% (active)	98.8% (active)	99.5% (active)	99.2% (active)
CC(=O)NS(=O)(=O)c1ccc(NC(=O)COC(=O)c2cccc3c(=O)c4ccccc4[nH]c23)cc1	-33.1%	5%	-48.6%	7.1%	-28.6%	-23.6%
O=C(O)CCC(=O)NC1c2ccccc2Oc2ccccc21	-5.9%	-1.75%	11.6%	-10.2%	7.85%	5.95%
O=c1[nH]c2cc([N+](=O)[O-])ccc2nc1/C=C(\O)c1ccc(Cl)cc1	-23.2%	-22.8%	-20.1%	-9.15%	-12.2%	-36.7%
Cc1ccc(NC(=S)NC(Cc2ccccc2)c2ccccc2)cc1 (centres undefined)	78.8% (active)	79.2% (active)	-1.05%	78.5% (active)	90% (active)	85.2% (active)
C[n+]1cccc2cccc(N)c21	22.1%	0.1%	11.3%	-5.65%	15.5%	5.6%
COc1ccc(N2C(=O)c3c(c4[nH]c5ccccc5c4c4ccc(C(C)(C)C)cc34)C2=O)cc1	5.5%	-1.2%	22.6%	19.6%	-10.3%	-2.2%
O=C(c1ccc(Cl)cc1)N(C(=S)N1CCN(c2ccccn2)CC1)C1CCCCC1	4.5%	13.7%	15.3%	6.85%	-16.6%	19.4%
O=C(O)C(=O)O.[NH-]CC(O)CN(CC(O)CO)c1ccccc1.[Pt+2] (centres undefined)	23.2%	1.35%	6.85%	21.7%	-1.45%	11.1%
CCOC(=O)C/C(C)=N\NC(N)=O	38.2%	42.5%	44.8%	18.2%	26.1%	42.8%
N#C/C(=C\c1cccc(N)c1)c1ccccc1	45.4%	57.9%	73.7% (active)	30.1%	88% (active)	80% (active)
CCC(=O)OC1=CC(=O)c2ccccc2C1=O	11.6%	12.4%	4.7%	8.6%	-15.5%	12.6%
CCCCCCCCCCCCCCCCCCCCCCBr	4.95%	4.8%	16.8%	21.4%	-2.75%	14.3%
Cc1cc(=O)[nH]c(/N=C(/N)N(C)C)n1	4.15%	-10.8%	3%	11.4%	8.2%	5.05%
CC(C)(C)NC(=O)Oc1ccc(-c2ccccc2)cc1	4.75%	26.6%	33%	-4.45%	18.2%	32.9%
Cc1ccc(-c2nc3ccccc3cc2N)cc1	5.85%	7.65%	-0.45%	-14%	3.15%	-4.4%
C=CCC(O)c1ccc2c(c1)OCO2 (centres undefined)	-1%	13.3%	-9.8%	-40%	-4.25%	10.1%

SMILES	growth inhibition [1]	growth inhibition [2]	growth inhibition [3]	growth inhibition [4]	growth inhibition [5]	growth inhibition [6]
C1#CCSCC#CCSC1	14.2%	3.4%	11.1%	24.2%	40%	24%
C1COC2OCCOC2O1 (centres undefined)	5.2%	-2.05%	4.6%	-2.55%	1.4%	0.7%
CCOC(=O)C(O)(NC(=O)c1ccc(F)cc1)C(F)(F)F (centres undefined)	12.2%	1.85%	-9.9%	17.1%	-10.2%	-23.9%
CCCCCC(CC)OC(=O)Nc1cccc2ccccc12 (centres undefined)	6.05%	7.2%	10.7%	-9.15%	-3.35%	0.1%
CCOC(=O)CNCc1ccc(Cl)c(Cl)c1	16.1%	4.15%	28.2%	-15.6%	26.9%	21.9%
CC1C2CC(C(S(=O)(=O)O)C2=O)C1(C)C (centres undefined)	9.25%	-7%	-32.5%	6.45%	-36.8%	-29.3%
Clc1ccc(-c2nnc(-c3cccc4ccccc34)o2)cc1Cl	10.1%	-32.3%	-29.5%	54%	-47.9%	-15%
CCN(CC)C(=O)c1ccncc1C(=O)c1ccncc1	-1.2%	-3.55%	-8.4%	-14.3%	-1.95%	-10.1%
O=C(CN1CCCC1=O)CS(=O)(=O)c1ccccc1	-14.5%	-5.3%	-20.3%	-0.6%	-9.6%	2.3%
O=C(O)CCCCCCCCCCS(=O)(=O)CCO	5.2%	6.25%	13.4%	20.2%	19.9%	-10%
COc1cccc2c1OCC1Cc3ccccc3OC21 (centres undefined)	72.2% (active)	45%	85.7% (active)	72.2% (active)	51.8%	95.7% (active)
C=C(C)C(=O)OCCn1c(=O)c2c(ncn2C)n(C)c1=O	-7.25%	-18.8%	-12.8%	-3.1%	-14.5%	5.55%
Cc1ccc(S(=O)(=O)n2cnc(CC(NC(=O)C3CCC(=O)N3C(=O)OCc3ccccc3)C(=O)N3CCCC3C(=O)NN)c2)cc1 (centres undefined)	-38.9%	-43.1%	-30.8%	-9.95%	-30.9%	-18.2%
COc1c(C)c(C)c(Br)c(C)c1C	6.35%	7.65%	6.7%	15.6%	0.55%	12.2%
O=C1C=C(Nc2ccc3ccccc3c2[N+](=O)[O-])c2ccccc2C1=O	27.2%	17.4%	8.05%	-16.4%	23.2%	7.1%
CCOC(=O)CC1(O)Oc2cc3c(cc2C(c2cc(OC)c(OC)c(OC)c2)C1C(=O)OCC)OCO3 (centres undefined)	-0.75%	-5.9%	-21.6%	-0.55%	-1.45%	10.2%
Clc1nnc(Cl)c2ncccc12	3.6%	8.3%	-3.6%	-2.95%	-3%	-1.75%
CC(=O)C=NCC(=O)O	-2.45%	-3.4%	-32.2%	-24.8%	-26.6%	-8.8%
Cc1ccc(Cl)c2c1C(=O)c1ccccc1C2=O	24.2%	7.65%	3.3%	14.8%	5.6%	23.9%
